Laboratory results published in PubChem BioAssay.
The source made the active and inactive calls. Unless noted, how the calls were made is not given here.

How the values were obtained:
[1] = kinase inhibitors against Plasmodium liver-stage infection, cell-based, known kinase inhibitor set, luminescence, hepatoma host viability (AID 624392); details: Plasmodium liver stage in hepatoma cells, luciferase luminescence, concentration not given here; liver cell % of control: measured here: host liver cell viability; parasite % of control: stronger effect = lower value;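 further: infected cells incubated roughly two days before readout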
[2] = modulators of glucocorticoid suppression of NF-kB, cell-based, luciferase, IL-1B stimulus, dexamethasone (AID 624486); details: NF-kB luciferase reporter, IL-1B + dexamethasone, luminescence; percent of negative control (+Dex): actives lie on both sides, concentration not given here; z-score: measured here: IL-1B alone, no Dex;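 on percent of negative control (+Dex): 100% = mean signal of vehicle control wells on the plate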
[3] = kinase inhibitors altering Pseudomonas killing of worms, whole organism (AID 651566);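 further: tested at 14 µM; sign flipped so higher z means a lower ratio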; details: C. elegans killed by P. aeruginosa, survival ratio
[4] = activators of macrophage pro-inflammatory response, cell-based, murine, luminescence (AID 652131); details: murine macrophage pro-inflammatory reporter, stronger effect = higher value
[5] = target: Cellular tumor antigen p53 (Homo sapiens) (UniProt P04637); assay: kinase inhibitors altering GFP-p53 stability in HPV16-positive cells, imaging, known kinase inhibitor set, EGFP/DsRed ratio (AID 1053116); details: stronger effect = higher value; EGFP object count: measured here: GFP-p53 positive objects count;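 further: cells exposed to compounds for 24 h at 37 °C before reading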
Cellular tumor antigen p53 (Homo sapiens), sequence (P04637 whole entry, looked up): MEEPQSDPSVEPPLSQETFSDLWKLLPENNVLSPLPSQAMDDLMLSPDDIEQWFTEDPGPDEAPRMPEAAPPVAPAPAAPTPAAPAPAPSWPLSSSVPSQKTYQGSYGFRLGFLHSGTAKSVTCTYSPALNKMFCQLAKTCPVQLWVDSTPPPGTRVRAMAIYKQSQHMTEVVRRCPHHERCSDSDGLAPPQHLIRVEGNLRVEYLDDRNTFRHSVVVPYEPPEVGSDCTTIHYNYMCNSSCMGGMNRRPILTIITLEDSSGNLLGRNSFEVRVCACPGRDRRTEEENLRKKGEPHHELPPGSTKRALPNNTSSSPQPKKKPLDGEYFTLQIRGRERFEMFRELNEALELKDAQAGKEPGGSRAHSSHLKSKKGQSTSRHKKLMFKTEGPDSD

[6] = IRF3 reporter activation in THP-1 macrophages, cell-based, PMA-stimulated THP-1, luminescence (AID 1053176); details: PMA-differentiated THP-1, IRF3 reporter luminescence; stronger effect = higher value
[7] = survival rescue of mitochondrial mutant cells in low glucose, primary screen, MELAS cybrids, Rieske KO mouse fibroblasts, CellTiter-Glo (AID 1508586;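 active means mean z-score across replicates of 1.96 or higher in either the MELAS or the Rieske mutant cell line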;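 further: z relative to plate mean and SD of compound and empty wells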)
[8] = MELAS cybrid survival, CellTiter-Glo 48 h, stronger effect = higher value
[9] = Rieske KO mouse fibroblast survival, CellTiter-Glo 72 h

| Compound | liver cell % of control [1] | parasite % of control [1] | percent of negative control (+Dex) [2] | z-score [2] | z-score [3] | z-score [4] | EGFP object count [5] | EGFP/DsRed ratio [5] | fraction signal [6] | z-score [7, 8] | z-score [7, 9] |
| --- | --- | --- | --- | --- | --- | --- | --- | --- | --- | --- | --- |
| Nc1nc(-c2ccc3c(c2)/C(=C\c2cc(Br)c(O)c(Br)c2)C(=O)N3)cs1 | 70.8% | 79.2% (inactive) | 86.5% (inactive) | -0.23 | 0.35 (inactive) | 2.85 (inactive) | 5.5 | 0.264 (inactive) | -0.002 (inactive) | -0.944 (inactive) | -0.14 |
| COc1cc2ncn(-c3cc(OCc4ccccc4C(F)(F)F)c(C(C)=O)s3)c2cc1OC | 97.8% | 91.8% (inactive) | 82.5% (inactive) | -0.63 | -0.4 (inactive) | -0.463 (inactive) | 5 | 0.118 (inactive) | 0.002 (inactive) | -0.657 (inactive) | 0.0101 |
| O=S1CCN(Cc2ccc(-c3ccc4ncnc(Nc5ccc(OCc6ccccc6)c(Cl)c5)c4c3)o2)CC1 | 98.4% | 108% (inactive) | 77% (inactive) | -0.87 | 0.67 (inactive) | 1.11 (inactive) | 5 | 0.0559 (inactive) | -0.0035 (inactive) | 1.05 (inactive) | -0.081 |
| CCn1c(-c2nonc2N)nc2c(C#CC(C)(C)O)ncc(OCC3CCNCC3)c21 | 88.1% | 91.5% (inactive) | 86% (inactive) | -0.76 | -1.35 (inactive) | 3.98 (inactive) | 13 | 0.169 (inactive) | 0.002 (inactive) | 0.123 (inactive) | -0.292 |
| N#Cc1c(NC(=O)c2ccc(F)cc2)sc2c1CCCC2 | 159% | 137% (inactive) | 246% (active) | 14.3 | -0.855 (inactive) | 3.47 (inactive) | 6 | 0.0854 (inactive) | -0.006 (inactive) | -0.073 (inactive) | 0.00203 |
| COc1ccc(-c2cc(C3CNNC3c3ccccn3)ccn2)cc1 (stereo not given) | 171% | 92.3% (inactive) | 104% (inactive) | 1.42 | -0.77 (inactive) | 2.73 (inactive) | 3.5 | 0.0398 (inactive) | -0.0055 (inactive) | -0.36 (inactive) | -0.107 |
| NS(=O)(=O)c1ccc(-c2cc3ccncc3cc2OCc2ccccc2)cc1 | 218% | 144% (inactive) | 81% (inactive) | -1.8 | -0.345 (inactive) | 6.56 (active) | 4.5 | 0.0743 (inactive) | -0.005 (inactive) | -0.151 (inactive) | -0.251 |
| c1cnn2ncc(-c3ccnc(Nc4ccc5c(c4)OCCO5)n3)c2c1 | 141% | 14% (inactive) | 5% (active) | -9.09 | 0.965 (inactive) | -1.27 (inactive) | 2.5 | 0.105 (inactive) | -0.0005 (inactive) | 0.529 (inactive) | 0.76 |
| CCOc1nccc2c1nc(-c1nonc1N)n2CC | 107% | 176% (inactive) | 86% (inactive) | -0.885 | 0.225 (inactive) | 0.153 (inactive) | 4.5 | 0.429 (inactive) | 0 (inactive) | -0.642 (inactive) | -0.113 |
| CCS(=O)(=O)c1ccc(OC)c(Nc2ncc(-c3ccccc3Cl)o2)c1 | 160% | 36.8% (inactive) | 74.5% (inactive) | -0.91 | -0.335 (inactive) | -0.503 (inactive) | 4.5 | 0.0626 (inactive) | 0.0065 (inactive) | 1.39 (inactive) | -0.145 |
| Nc1ncnc2occ(-c3ccc(NC(=O)Nc4cccc(C(F)(F)F)c4)cc3)c12 | 49.9% | 10.9% (inactive) | 66.5% (active) | -3 | -0.335 (inactive) | -1.22 (inactive) | 3.5 | 0.146 (inactive) | -0.016 (inactive) | -0.197 (inactive) | -0.452 |
| COc1ccc(-c2nn3ncccc3c2-c2ccnc(Nc3cccc(C(F)(F)F)c3)n2)cc1 | 92.5% | 122% (inactive) | 90.5% (inactive) | 0.64 | 0.3 (inactive) | 0.045 (inactive) | 4.5 | 0.0918 (inactive) | 0.002 (inactive) | 1.24 (inactive) | -0.239 |
| O=C1NC(=O)C(c2ccc(Cl)cc2)=C1Nc1ccc(Cl)c(C(=O)O)c1 | 104% | 127% (inactive) | 92% (inactive) | 0.785 | 0.035 (inactive) | 0.277 (inactive) | 4 | 0.0822 (inactive) | -0.003 (inactive) | -0.525 (inactive) | -0.308 |
| N#Cc1cccc(Nc2nccc(-c3cnn4ncccc34)n2)c1 | 128% | 19.1% (inactive) | 2% (active) | -9.25 | 0.415 (inactive) | -1.79 (inactive) | 1 | 0.00226 (inactive) | -0.013 (inactive) | 0.321 (inactive) | 1.44 |
| Fc1ccc(-c2ncn(C3CCNCC3)c2-c2ccnc(Oc3ccc(Oc4ccccc4)cc3)n2)cc1 | 58.8% | 102% (inactive) | 99% (inactive) | 0.615 | -1.07 (inactive) | -0.715 (inactive) | 28.5 | 0.354 (inactive) | -0.002 (inactive) | -0.215 (inactive) | -0.0474 |
